# GLP1R cytotox: qHTS of GLP-1 Receptor Inverse Agonists: Cytotox Screen; HEK293 cAMP-luciferase reporter cells, luminescence, 24 h; Potency, µM (series often up to 38.3 µM), for inactives: at the highest dose activity change, negative = inhibition, usual class: inhibitors; 0.13% of 410,000 active;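 note: loss of luciferase light is scored as toxicity; % is set by controls: 0 for no effect and ±100 for the full control effect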
#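 Here, cytotoxicity is scored as loss of luminescence. The MLSMR collection was tested on cells seeded in medium containing 10% Nu serum, with a 24 hr compound exposure preceded by 12 hours of culture.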
# GLP-1R agonist: qHTS of GLP-1 Receptor Agonists. Glucagon-like peptide 1 receptor (Homo sapiens), P43220. HEK293 GLP-1R CRE-luciferase, luminescence, 4-6 h; cells express a hypersensitive GLP-1R form. Potency, µM (doses to about 45.6 µM), without a hit: at the highest dose activation, actives largely listed as activators. 0.007% of 380,000 active; note: % of control where 0% means no effect
# Target sequence (P43220 whole entry, looked up): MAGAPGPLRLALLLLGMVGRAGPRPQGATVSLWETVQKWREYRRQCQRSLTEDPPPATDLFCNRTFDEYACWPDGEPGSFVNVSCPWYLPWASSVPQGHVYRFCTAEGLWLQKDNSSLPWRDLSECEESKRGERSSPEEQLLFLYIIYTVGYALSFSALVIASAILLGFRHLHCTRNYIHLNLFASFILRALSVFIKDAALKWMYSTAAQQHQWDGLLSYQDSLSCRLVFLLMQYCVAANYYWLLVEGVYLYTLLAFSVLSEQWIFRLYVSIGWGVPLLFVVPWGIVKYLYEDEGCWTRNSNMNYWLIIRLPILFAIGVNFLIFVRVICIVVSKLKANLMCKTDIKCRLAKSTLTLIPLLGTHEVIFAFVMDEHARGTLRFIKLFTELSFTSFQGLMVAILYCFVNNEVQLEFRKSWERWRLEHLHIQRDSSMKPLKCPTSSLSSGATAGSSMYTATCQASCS
# GLP-1R inv ag: qHTS of GLP-1 Receptor Inverse Agonists (Inhibition Mode); Glucagon-like peptide 1 receptor (Homo sapiens), P43220; HEK293 GLP-1R CRE-luciferase, luminescence, 24 h; GLP-1R form is constitutively active; Potency, µM (highest dose often 38.3 µM), inactives show at the top dose activity change, negative = inhibition, hits mostly inhibitors; 1.6% of 410,000 active; AID 624417, 2012; note: % is set by controls: 0 for no effect and ±100 for the full control effect; nearly all actives have a fitted effect of over 55% in size
#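 Inverse agonism was detected as reduced cAMP-driven luciferase luminescence after 24 h compound treatment. The cells were HEK293 clones expressing constitutively active human GLP-1R with the reporter. Reporter-only and GPR119 cell lines served as counterscreen controls.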
# BRCA1 expr act: qHTS Assay to Identify Small Molecule Activators of BRCA1 Expression; MCF7-BRCA1-FFLuc reporter, luminescence, 48 h; response scale: scaled: vehicle 0%, 10 µM genistein 100%; Potency, µM (doses to about 46.1 µM), without a hit: top-dose activation, most hits filed as activators; 1.1% of 380,000 active; note: nearly all actives have a fitted effect of over 80% in size
#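 First, MCF7-BRCA1-FFLuc cells (2000/well) attach for 2 h; next, compounds are pin-added and incubated 48 h at 37 °C; finally, luciferase reagent is added and luminescence read after 15 min.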
# Integrin act MD: qHTS for Activators of Integrin-Mediated Alleviation for Muscular Dystrophy; alpha7betagal myoblasts, beta-gal FDG fluorescence, 48 h; Potency, µM (series often up to 38.3 µM), inactives show at the highest dose activation, hits mostly activators; 0.064% of 350,000 active;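 note: 100% = response of the positive control SU9516; nearly all actives have a fitted effect of over 60% in size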
#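 Alpha7betagal+/- myoblasts (passage 13) were plated 16-24 hr, then exposed to compounds (1:260 dilution of DMSO stock) for 48 hours at 37C. After MPER lysis, β-galactosidase reporter activity was read as FDG fluorescence (ex 480/em 540) after 30 minutes.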
# Numbers without * were called inactive; ? = inconclusive; / = not tested or not shown; [ ] = dose if it differs, or a comment. Sampled rows, rich in hits. Any-hit rate of the full collection: about 2.7%. Calls come from the whole dose curve; as a rule, active = well fitted curve in the direction sought with a large enough effect; inconclusive = small, poorly fitted or top-dose-only effect, or another doubt; inactive = no such curve, though single readings can be large; an effect the other way counts as inactive or inconclusive. Potency is the fitted concentration of half-maximal effect.
SMILES,GLP1R cytotox,GLP-1R agonist,GLP-1R inv ag,BRCA1 expr act,Integrin act MD
N#CC(C#N)=c1ccc2c(c1)NC1(CCCCC1)N=2,10µM*,0%,164%,-101%,-39%
Cc1cc(/C=N/NC(N)=S)c(C)n1-c1ccc(Cl)c(Cl)c1,3.2µM*,8%,?,-61%,-8%
Cn1c(=O)cc(SCC(=O)NCc2ccc(F)cc2)c2ccc(Cl)cc21,-4%,/,0%,/,/
O=C(Nc1ccc2c(c1)CCC2)c1cnccn1,4%,-10%,12%,3.5µM*,-13%
COc1ccccc1C(=O)Nc1ccccc1N1CCN(S(C)(=O)=O)CC1,-9%,-7%,7%,-24%,-3%
COc1ccc(CNC(=O)C2CCN(c3nccs3)CC2)cc1,-3%,-13%,-15%,-16%,-8%
O=c1[nH]cnc2sc(-c3ccccc3)cc12,18%,8%,0%,13µM*,12%
CCOC(=O)c1c(-c2ccccc2)csc1NC(=S)NC,?,3%,-1%,-17%,-42%
CCOc1ccc(S(=O)(=O)n2cc(-c3ccc(F)cc3)c(N)n2)cc1,3%,1%,?,-24%,-15%[7.66 µM]
COc1ccc(OC)c(C(=O)CSc2ncc3c(n2)-c2ccccc2N(Cc2ccccc2C)S3(=O)=O)c1,7%,/,11%,/,/
CCCCn1c(NCc2cc(Cl)ccc2O)nc2ccccc21,-2%,-1%,?,-61%,/
N/C(=N\C(=S)Nc1ccc2c(c1)OCO2)c1ccccc1,-13%,-2%,-16%,4.5µM*,/
c1ccc(N=c2nc(-c3ccccc3)n(-c3ccccc3)s2)cc1,/,/,/,-41%,/
Cc1ccccc1C(=O)Nc1cccc(-c2nnc(SCC(=O)NCc3ccco3)n2C)c1,/,/,/,10%,/
Cc1ccc(CN2CCSc3ccc(C(=O)NCC4CCCO4)cc32)cc1 (stereo not given),0%,2%,?,-22%,?
Cc1cc(C)cc(Oc2coc3c(CN4CCN(C)CC4)c(O)ccc3c2=O)c1,-24%,/,3%,/,/
COc1ccc(-c2cc(NC=O)c3ncc(-c4cccc(OC)c4)n3c2)cc1,?,13%,?,-52%,/
Cc1ccc2c(c1)N(C(=O)N1CCC(C(=O)NCc3ccccc3F)CC1)CC(C)O2 (stereo not given),-28%,/,6%,/,/
COc1ccc(/C=N/Nc2nccnc2Cl)cc1,?,-6%,11µM*,-35%,-7%
COc1ccc(CCNC(=O)c2sc3cc(C)ccc3c2Cl)cc1,61%,0%,14%,-9%,-6%
CCC(C)N(C(=O)c1csnn1)C(C(=O)NC1CCCC1)c1ccc(F)cc1 (stereo not given),20%,6%,-6%,-1%,5%
O=[N+]([O-])c1cccc(-c2ccc(C(=S)N3CCOCC3)o2)c1,-6%,31%,-5%,4.5µM*,-32%
CCOC(=O)c1ccc(N2C(=O)C(O)=C(C(C)=O)C2c2ccccc2)cc1 (stereo not given),-3%,-18%,-19%,-23%,12%
O=C1CS(=O)(=O)C2(C(=O)N(Cc3cccc(F)c3)c3ccccc32)N1c1ccccc1 (stereo not given),-1%,23%,-15%,-8%,/
O=C(NCc1ccccc1)C(c1ccccc1)n1c(-c2ccncc2)nc2ccccc21 (stereo not given),1%,/,16%,/,/
SMILES,GLP1R cytotox,GLP-1R agonist,GLP-1R inv ag,BRCA1 expr act,Integrin act MD
C/C(=N\NC(=O)c1csc(C)c1C)c1ccc(C)s1,6%,0%,2%,10µM*,13%
COc1ccccc1C1CC(c2ccccc2)=NN1C(=O)c1ccccc1 (stereo not given),?,-4%,8.9µM*,-41%,-32%
CCOc1ccc(/C=C/c2ccc3ccccc3n2)cc1OCC,/,/,/,-55%,/
COc1ccc(C(O)c2nc(-c3cnc4ccccc4c3)cs2)cc1 (stereo not given),3%,12%,20%,91%,/
Nc1ccc(/C=C/c2cccc3cccnc23)cc1,/,/,/,10%,/
C=CCNc1nc(-c2ccccc2)c(C(=O)OCC)cc1C#N,?,25%,5µM*,-67%,-37%
O=C(Nc1ccc(Cl)cc1)/C(=C/c1cccc(O)c1)c1nc2ccccc2s1,-16%,-4%,2.8µM*,-94%,-52%
COc1cccc(NC(=O)Nc2ccccc2Br)c1,-6%,22%,?,10µM*,10%
NC(=S)Nc1nc2ccccc2s1,?,8%,4.5µM*,-9%,-11%
CCCC(=O)c1cc2ccccc2oc1=O,-22%,-5%,1%,-2%,-8%
CSc1ccc(Cl)c(C(=O)NCCOc2cc(C(C)C)ccc2C)c1,3%,-3%,11µM*,-43%,7%[7.66 µM]
COc1cccc(/C=N/NC(=O)NC23CC4CC(CC(C4)C2)C3)c1O,-106%,7%,?,-55%,27%
COc1cc(NC(=O)CCN2CCN(C/C=C/c3ccccc3)CC2)cc(OC)c1,-19%,14%,10µM*,-37%,-5%
COC(=O)c1cccc(CN2C(=O)C(C)Sc3ccc(C)cc32)c1 (stereo not given),-8%,13%,?,22%,/
CCOC(=O)c1ccccc1NC(=O)N1CCc2c(sc(C)c2CC)C1c1ccccc1 (stereo not given),-12%,/,-20%,/,/
CCOC(=O)/C(C#N)=C\C=C1C=CN(C)C=C1,-18%,-2%,14%,4µM*,5%
Clc1ccc(C2=NNC(=NCC3CCCO3)SC2)cc1 (stereo not given),?,11%,?,2.5µM*,-23%
CC(C)NC(=S)NC(=O)c1ccc(-c2ccccc2)cc1,?,-4%,10µM*,-13%,-16%

# Screening data deposited in PubChem BioAssay by National Center for Advancing Translational Sciences (NCATS).
